Results as given in PubChem BioAssay.
Results filed as inconclusive are left out. Activity calls are given as the source filed them.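 The calls were made as follows, unless noted: active = binding below the plate cutoff, the plate median minus 3 SD, with a reading above zero; inconclusive = below the plate cutoff but reading exactly zero; inactive = the rest.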

Tests used:
[1] = yeast TOR pathway RPL19A-GFP modulators, primary screen, cell-based, S. cerevisiae, multiplex flow cytometry (AID 1862; in the data active = percent of DMSO control GFP below about 86%;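 also: lower values mimic rapamycin by blocking the RPL19A rise seen in DMSO cells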); conditions: S. cerevisiae RPL19A-GFP strain, flow cytometry fluorescence, 3 h; at 10 µM; stronger effect = lower value
[2] = modulators of MEP2-GFP levels in yeast, primary screen, S. cerevisiae, multiplex flow cytometry (AID 1867;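 active = GFP response, as percent of the DMSO control, above the screen-wide mean plus 3 SD, about 139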;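 also: median GFP channel fluorescence of barcode-gated MEP2-GFP cells measured by flow cytometry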); conditions: S. cerevisiae MEP2-GFP strain, 3 h, at 10 µM, stronger effect = higher value, 100% means same as DMSO wells
[3] = modulators of CIT2-GFP expression in yeast, primary screen, S. cerevisiae, GFP fusion, multiplex flow cytometry (AID 1870;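 active = percent response above a set limit, the screen-wide mean plus 3 SD, cut at about 130% in these data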;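 also: barcoded CIT2-GFP strain pooled with four other GFP strains with rapamycin as positive control; median GFP fluorescence per well over plate mean of DMSO wells so 100% = DMSO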); conditions: 3 h, at 10 µM, stronger effect = higher value
[4] = modulators of LAP4-GFP expression in yeast, primary screen, S. cerevisiae, multiplex flow cytometry (AID 1873;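 active = GFP signal, as percent of the solvent control, above the screen mean plus 3 SD, about 149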); conditions: 3 h, at 10 µM, stronger effect = higher value
[5] = modulators of AGP1-GFP expression in yeast TOR pathway, primary screen, cell-based, multiplex flow cytometry, S. cerevisiae (AID 1887;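 active = GFP signal above the screen-wide mean plus 3 SD, that is over about 124.5% of the solvent control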;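 also: AGP1-GFP fusion strain of S. cerevisiae within a five-strain barcoded multiplex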); conditions: 3 h, at 10 µM, stronger effect = higher value
[6] = inhibitors of CD8+ T cell-vesicle binding, pilot screen, LFA-1/ICAM-1 modulator project, MLPCN validation set, flow cytometry (AID 2523;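 active = response below a set limit, under 55% cells CD8-positive and vesicle-bound, and CD8 cells' 90th-percentile brightness under 279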;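 as to vesicle binding response: mean PE anti-B7-1 fluorescence of CD8+ cells relative to row control; 100% = QL9-loaded vesicles with DMSO vehicle in the same plate row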); conditions: 2C mouse CD8+ T cells, at 7 µM, stronger effect = lower value; double positive events: measured here: CD8+/vesicle+ event percentage
[7] = biological target: Integrin beta-1 (Homo sapiens) + Integrin alpha-4 (Homo sapiens) (UniProt P13612+P05556); assay: inhibition of HUTS-21 binding to VLA-4, pilot screen, VLA-4 allosteric modulator project, U937 cells, HUTS-21 mAb, flow cytometry, validation set (AID 2674;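 active = inhibition above 50%, about 3 SD of the validation set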;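 also: antibody binding induced by the VLA-4 ligand LDV present at three times its Kd; 0% = LDV ligand with antibody and no compound and 100% = antibody without LDV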); conditions: HUTS-21 LIBS mAb binding, at 6.7 µM, stronger effect = higher value, binding induced by LDV ligand
[8] = superoxide lowering in aged yeast cells, pilot screen, validation compound set (AID 2706;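 active = superoxide response below 65% of plate, a cut near 3 SD across the whole screen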;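 also: yeast exposed to compound for one week at 30 degrees C before staining; 100% = mean of all compound wells on the same plate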); conditions: S. cerevisiae aging, superoxide DHE fluorescence; at 10 µM, stronger effect = lower value
[9] = biological target: Beta-adrenergic receptor kinase 1 (Homo sapiens) (UniProt P25098); assay: GRK2 binders displacing RNA aptamer, biochemical, validation, human GRK2, bead flow cytometry (AID 488806;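 active = aptamer binding inhibition above 30%, about 3 SD of noise from non-fluorescent compounds; inactive = inhibition at or below 30%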); conditions: bead-bound GRK2, FAM-aptamer displacement, at 10 µM, stronger effect = higher value
[10] = biological target: AP-2 complex subunit beta (Homo sapiens) (UniProt P63010); assay: inhibitors of arrestin peptide binding to AP2, pilot screen, biochemical, validation set, GST-AP2 beads, flow cytometry (AID 504541;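 active = inhibition above 54%, about 3 SD of non-fluorescent compounds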;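 also: AP2 carries R879A mutation and is captured from E. coli lysate; bead-bound FITC arrestin peptide fluorescence measuring arrestin peptide binding to AP2; 0% = DMSO wells and 100% = excess unlabeled arrestin peptide control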); conditions: FITC arrestin peptide, at 10 µM, stronger effect = higher value, AP2 beta2 appendage fragment, R879A mutant
[11] = yeast V-ATPase proton transport modulators, S. cerevisiae, pHLuorin, HTS validation (AID 504600; in the data active = response above about 15%;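 also: plate controls were DMSO for no effect and reference compound for full effect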); conditions: S. cerevisiae pHLuorin cytosolic pH, at 10 µM, stronger effect = higher value
[12] = tested on: anti-desmoglein-3 scFv antibody binding to human DSG3; assay: inhibitors of anti-DSG3 scFv binding to DSG3, pilot screen, biochemical, validation compound set, bead-based, flow cytometry (AID 588368); conditions: Protein G beads, DSG3-Fc, scFv-GFP binding, at 10 µM, stronger effect = lower value;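 also: signal is the median channel fluorescence of bead-bound GFP antibody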
[13] = inhibitors of fungal efflux pumps CDR1, CDR2, MDR1, pilot screen, validation compound set, multiplex, phenotypic (AID 588506;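 active = efflux inhibition above 0.42, the validation set average plus 4 SD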;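 also: Nile Red retained in cells so higher fluorescence means more efflux inhibition; 0 = negative control wells and 1 = enniatin B 25 µM full block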); conditions: S. cerevisiae pump-expressing triplex, Nile Red efflux flow cytometry; at 10 µM; stronger effect = higher value; the pumps come from Candida albicans
[14] = biological target: ATP-binding cassette sub-family B member 6 (Homo sapiens) (UniProt Q9NP58); assay: ABCB6 transporter inhibitors, pilot screen, K562-ABCB6 cells, flow cytometry, validation set (AID 588550;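 active = inhibition above the screen-wide mean plus 3 SD, about 51%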;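 also: 0% = DMSO wells and 100% = benzethonium chloride 70 µM positive control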); conditions: K562-ABCB6 porphyrin accumulation, 1 h, at 10 µM, stronger effect = higher value
[15] = promoters of myeloid differentiation in arrested cells, primary screen, cell-based, GFP/MAC1 double positive, flow cytometry, validation set (AID 588685;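 active = differentiation response of at least 50%, scaled between solvent and reference control, from cells with both markers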;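 also: compound exposure lasts four days before antibody staining and flow analysis; 0% = DMSO wells and 100% = 5 µM fulvestrant positive control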); conditions: ER-HoxA9 marrow cells, stronger effect = higher value, normalized: vehicle 0, fulvestrant 100

Chain of ATP-binding cassette sub-family B member 6 (Homo sapiens) (Q9NP58 whole entry, looked up): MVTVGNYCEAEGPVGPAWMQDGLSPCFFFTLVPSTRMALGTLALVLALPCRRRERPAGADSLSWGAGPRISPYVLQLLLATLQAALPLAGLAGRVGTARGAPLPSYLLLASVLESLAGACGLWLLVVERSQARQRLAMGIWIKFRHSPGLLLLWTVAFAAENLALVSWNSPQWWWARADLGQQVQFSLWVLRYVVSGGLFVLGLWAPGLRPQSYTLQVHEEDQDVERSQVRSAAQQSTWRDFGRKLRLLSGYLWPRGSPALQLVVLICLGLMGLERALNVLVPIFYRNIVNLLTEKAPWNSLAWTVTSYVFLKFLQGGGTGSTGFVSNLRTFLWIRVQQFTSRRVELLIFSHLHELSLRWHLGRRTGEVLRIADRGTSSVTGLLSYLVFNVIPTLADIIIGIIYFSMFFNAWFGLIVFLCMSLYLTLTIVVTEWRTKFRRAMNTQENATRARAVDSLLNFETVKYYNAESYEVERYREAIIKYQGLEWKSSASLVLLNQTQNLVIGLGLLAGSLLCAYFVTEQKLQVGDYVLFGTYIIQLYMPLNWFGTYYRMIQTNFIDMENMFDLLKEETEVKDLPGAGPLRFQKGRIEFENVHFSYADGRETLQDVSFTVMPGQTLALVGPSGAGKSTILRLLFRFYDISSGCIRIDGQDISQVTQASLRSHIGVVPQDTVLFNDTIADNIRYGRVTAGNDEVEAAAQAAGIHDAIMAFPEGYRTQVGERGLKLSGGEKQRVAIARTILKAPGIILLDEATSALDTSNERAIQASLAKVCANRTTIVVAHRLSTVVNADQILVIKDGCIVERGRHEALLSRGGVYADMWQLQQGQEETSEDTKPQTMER
Chain of Beta-adrenergic receptor kinase 1 (Homo sapiens) (P25098 whole entry, looked up): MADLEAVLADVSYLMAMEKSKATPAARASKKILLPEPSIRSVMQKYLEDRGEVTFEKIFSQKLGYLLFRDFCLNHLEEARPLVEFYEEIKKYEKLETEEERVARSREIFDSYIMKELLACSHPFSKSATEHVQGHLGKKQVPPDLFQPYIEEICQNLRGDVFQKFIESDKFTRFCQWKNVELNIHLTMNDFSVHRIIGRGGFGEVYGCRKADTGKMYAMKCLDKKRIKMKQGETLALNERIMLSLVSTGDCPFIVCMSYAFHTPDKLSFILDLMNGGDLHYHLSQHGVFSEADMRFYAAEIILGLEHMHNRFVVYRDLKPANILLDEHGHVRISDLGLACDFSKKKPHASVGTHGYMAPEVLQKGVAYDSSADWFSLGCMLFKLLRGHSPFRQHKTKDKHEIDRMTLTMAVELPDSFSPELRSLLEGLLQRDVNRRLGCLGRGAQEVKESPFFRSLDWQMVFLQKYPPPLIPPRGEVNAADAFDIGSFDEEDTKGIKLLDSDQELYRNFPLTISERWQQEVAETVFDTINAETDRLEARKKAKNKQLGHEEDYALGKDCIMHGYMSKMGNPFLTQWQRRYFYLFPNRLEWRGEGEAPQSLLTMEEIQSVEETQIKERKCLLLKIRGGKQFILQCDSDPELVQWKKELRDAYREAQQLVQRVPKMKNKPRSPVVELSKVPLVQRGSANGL
Chain of AP-2 complex subunit beta (Homo sapiens) (P63010 whole entry, looked up, the tested form may be a part, one chain of several): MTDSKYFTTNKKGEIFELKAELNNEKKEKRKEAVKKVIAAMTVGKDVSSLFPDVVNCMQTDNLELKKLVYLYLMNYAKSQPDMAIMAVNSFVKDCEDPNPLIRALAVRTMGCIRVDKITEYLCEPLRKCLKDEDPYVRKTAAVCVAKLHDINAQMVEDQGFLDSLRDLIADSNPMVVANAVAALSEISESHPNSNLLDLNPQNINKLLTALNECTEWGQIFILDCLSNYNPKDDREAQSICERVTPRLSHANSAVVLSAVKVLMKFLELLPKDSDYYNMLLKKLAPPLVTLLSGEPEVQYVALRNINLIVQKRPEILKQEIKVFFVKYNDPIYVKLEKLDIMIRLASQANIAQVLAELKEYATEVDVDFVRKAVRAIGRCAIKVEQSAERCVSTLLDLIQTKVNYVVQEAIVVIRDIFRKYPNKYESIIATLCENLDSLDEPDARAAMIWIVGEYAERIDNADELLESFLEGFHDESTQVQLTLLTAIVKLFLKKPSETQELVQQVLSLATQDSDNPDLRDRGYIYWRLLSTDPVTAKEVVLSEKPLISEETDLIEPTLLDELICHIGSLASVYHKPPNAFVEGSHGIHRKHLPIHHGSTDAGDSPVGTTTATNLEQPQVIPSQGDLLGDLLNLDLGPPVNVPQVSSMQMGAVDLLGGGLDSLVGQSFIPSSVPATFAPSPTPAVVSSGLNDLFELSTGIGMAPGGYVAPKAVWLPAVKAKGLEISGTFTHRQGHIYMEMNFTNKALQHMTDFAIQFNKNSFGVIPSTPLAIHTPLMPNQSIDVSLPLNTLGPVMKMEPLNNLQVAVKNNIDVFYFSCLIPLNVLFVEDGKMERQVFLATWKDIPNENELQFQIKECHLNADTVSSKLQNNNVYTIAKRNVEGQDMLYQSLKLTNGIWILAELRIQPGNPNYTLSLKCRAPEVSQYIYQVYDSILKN
Chain of Integrin beta-1 (Homo sapiens) + Integrin alpha-4 (Homo sapiens) (P05556 whole entry, looked up): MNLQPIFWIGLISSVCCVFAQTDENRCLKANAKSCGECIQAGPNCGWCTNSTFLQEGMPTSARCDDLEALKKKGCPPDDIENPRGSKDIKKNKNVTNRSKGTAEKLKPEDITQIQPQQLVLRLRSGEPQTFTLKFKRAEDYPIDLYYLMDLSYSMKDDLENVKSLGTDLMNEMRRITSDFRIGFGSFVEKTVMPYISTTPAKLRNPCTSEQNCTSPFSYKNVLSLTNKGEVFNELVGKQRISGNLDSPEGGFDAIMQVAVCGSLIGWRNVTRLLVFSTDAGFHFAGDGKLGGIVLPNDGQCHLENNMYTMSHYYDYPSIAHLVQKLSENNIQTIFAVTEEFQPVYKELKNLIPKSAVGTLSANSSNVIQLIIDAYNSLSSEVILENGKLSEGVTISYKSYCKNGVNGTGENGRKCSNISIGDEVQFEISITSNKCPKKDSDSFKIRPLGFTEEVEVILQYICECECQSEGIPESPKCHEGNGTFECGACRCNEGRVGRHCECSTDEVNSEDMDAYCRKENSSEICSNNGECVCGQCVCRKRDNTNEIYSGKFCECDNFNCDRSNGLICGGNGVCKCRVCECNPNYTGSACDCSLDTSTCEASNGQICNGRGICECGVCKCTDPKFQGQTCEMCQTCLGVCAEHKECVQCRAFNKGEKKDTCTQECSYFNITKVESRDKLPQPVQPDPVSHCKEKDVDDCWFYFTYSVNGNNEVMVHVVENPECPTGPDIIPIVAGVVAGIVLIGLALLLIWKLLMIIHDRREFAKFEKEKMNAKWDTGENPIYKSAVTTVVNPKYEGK
Chain of Integrin beta-1 (Homo sapiens) + Integrin alpha-4 (Homo sapiens) (P13612 whole entry, looked up): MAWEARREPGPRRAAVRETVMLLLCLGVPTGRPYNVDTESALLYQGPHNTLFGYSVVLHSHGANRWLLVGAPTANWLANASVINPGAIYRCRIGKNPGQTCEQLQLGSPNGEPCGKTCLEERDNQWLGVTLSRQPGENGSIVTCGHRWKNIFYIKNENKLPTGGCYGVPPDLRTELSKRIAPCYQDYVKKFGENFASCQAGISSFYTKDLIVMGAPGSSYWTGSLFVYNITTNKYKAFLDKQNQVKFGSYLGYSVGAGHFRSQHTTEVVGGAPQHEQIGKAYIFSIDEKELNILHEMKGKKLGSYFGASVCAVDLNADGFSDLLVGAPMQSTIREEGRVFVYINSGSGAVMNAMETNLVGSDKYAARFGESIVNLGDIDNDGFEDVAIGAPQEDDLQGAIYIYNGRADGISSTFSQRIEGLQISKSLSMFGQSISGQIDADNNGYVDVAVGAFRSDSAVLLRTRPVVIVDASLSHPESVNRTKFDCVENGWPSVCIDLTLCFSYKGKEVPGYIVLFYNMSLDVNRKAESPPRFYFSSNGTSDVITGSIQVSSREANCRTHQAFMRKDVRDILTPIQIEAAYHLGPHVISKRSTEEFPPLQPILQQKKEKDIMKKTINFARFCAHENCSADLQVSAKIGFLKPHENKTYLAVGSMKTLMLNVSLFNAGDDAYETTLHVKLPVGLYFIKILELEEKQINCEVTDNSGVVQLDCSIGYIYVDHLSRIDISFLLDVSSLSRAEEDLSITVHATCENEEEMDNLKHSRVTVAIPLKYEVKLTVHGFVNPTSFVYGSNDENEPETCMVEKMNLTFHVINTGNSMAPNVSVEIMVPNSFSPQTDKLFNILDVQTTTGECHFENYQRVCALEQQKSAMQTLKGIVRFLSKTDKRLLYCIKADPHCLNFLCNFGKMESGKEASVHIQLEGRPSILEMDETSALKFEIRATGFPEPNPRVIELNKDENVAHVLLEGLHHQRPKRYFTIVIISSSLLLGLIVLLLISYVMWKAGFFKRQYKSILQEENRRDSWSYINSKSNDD

COC(=O)c1cc(=O)c2ccc(OC)cc2o1
52.9%: double positive events [6]
active: response [11] 37.7%
inactive: percent of DMSO control GFP [1] 99.1% | GFP response vs DMSO [2] 97.9% | percent response of DMSO control [3] 111% | GFP response vs DMSO [4] 100% | GFP response, % of DMSO [5] 90.9% | vesicle binding response [6] 152% | inhibition [7] 17.5% | superoxide response (% of plate) [8] 94.7% | aptamer binding inhibition [9] 1% | inhibition [10] -3.93% | binding (% of control) [12] 101% | efflux inhibition (fraction of control) [13] 0.03 | inhibition [14] 6% | differentiation response [15] -11.5%

Clc1ccc2c(c1)C(N1CCNCC1)=Nc1ccccc1O2
inactive: percent of DMSO control GFP [1] 107% | GFP response vs DMSO [2] 106% | percent response of DMSO control [3] 109% | GFP response vs DMSO [4] 101% | GFP response, % of DMSO [5] 105% | vesicle binding response [6] 200% | inhibition [7] -42.2% | superoxide response (% of plate) [8] 103% | aptamer binding inhibition [9] -1% | inhibition [10] 24.4% | response [11] -1.95% | binding (% of control) [12] 101% | efflux inhibition (fraction of control) [13] -0.47 | inhibition [14] 7% | differentiation response [15] -8.27%
64%: double positive events [6]

Nc1cccc2c1nnn2C1OC(CO)C(O)C(O)C1O (stereo not given)
58%: double positive events [6]
inactive: percent of DMSO control GFP [1] 104% | GFP response vs DMSO [2] 94.8% | percent response of DMSO control [3] 102% | GFP response vs DMSO [4] 85.3% | GFP response, % of DMSO [5] 102% | vesicle binding response [6] 192% | inhibition [7] -3.97% | superoxide response (% of plate) [8] 82.8% | aptamer binding inhibition [9] 0% | inhibition [10] -6.04% | response [11] 4.02% | binding (% of control) [12] 105% | efflux inhibition (fraction of control) [13] -0.05 | inhibition [14] 4% | differentiation response [15] -18%

COC1=CC(=O)CC(C)C12Oc1c(Cl)c(OC)cc(OC)c1C2=O (stereo not given)
inactive: percent of DMSO control GFP [1] 105% | GFP response vs DMSO [2] 99.9% | percent response of DMSO control [3] 107% | GFP response vs DMSO [4] 103% | GFP response, % of DMSO [5] 98.7% | vesicle binding response [6] 131% | inhibition [7] 8.15% | superoxide response (% of plate) [8] 97.4% | aptamer binding inhibition [9] -1% | inhibition [10] 14.5% | response [11] 0.18% | binding (% of control) [12] 95.9% | efflux inhibition (fraction of control) [13] -0.09 | inhibition [14] 8% | differentiation response [15] -14.7%
42.3%: double positive events [6]

CC(C)CCOCC(=O)Nc1cccc(C(=O)O)c1
59.8%: double positive events [6]
inactive: percent of DMSO control GFP [1] 99.5% | GFP response vs DMSO [2] 107% | percent response of DMSO control [3] 98.8% | GFP response vs DMSO [4] 95.4% | GFP response, % of DMSO [5] 99.7% | vesicle binding response [6] 174% | inhibition [7] 10.9% | superoxide response (% of plate) [8] 110% | aptamer binding inhibition [9] 1% | inhibition [10] 41.3% | response [11] -5.9% | binding (% of control) [12] 103% | efflux inhibition (fraction of control) [13] -0.12 | inhibition [14] 3% | differentiation response [15] 11.1%

O=[N+]([O-])c1cc(/C=N/n2cnnc2)ccc1N1CCCC1
inactive: percent of DMSO control GFP [1] 100% | GFP response vs DMSO [2] 99.9% | percent response of DMSO control [3] 97.9% | GFP response vs DMSO [4] 95.4% | GFP response, % of DMSO [5] 101% | vesicle binding response [6] 182% | inhibition [7] 10.9% | superoxide response (% of plate) [8] 105% | aptamer binding inhibition [9] 6% | inhibition [10] 5.45% | response [11] -0.97% | binding (% of control) [12] 96.4% | efflux inhibition (fraction of control) [13] -0.43 | inhibition [14] 3% | differentiation response [15] -8.27%
60.8%: double positive events [6]

O=C(O)c1ccccc1O
inactive: percent of DMSO control GFP [1] 101% | GFP response vs DMSO [2] 101% | percent response of DMSO control [3] 96.9% | GFP response vs DMSO [4] 97.4% | GFP response, % of DMSO [5] 98.8% | vesicle binding response [6] 178% | inhibition [7] 15.6% | superoxide response (% of plate) [8] 100% | aptamer binding inhibition [9] 3% | inhibition [10] 0.05% | response [11] -0.04% | binding (% of control) [12] 104% | inhibition [14] 0% | differentiation response [15] -9.89%
active: efflux inhibition (fraction of control) [13] 0.44
59%: double positive events [6]

OCCN1CCN(CCCN2c3ccccc3Sc3ccc(Cl)cc32)CC1
active: inhibition [7] 68.7% | efflux inhibition (fraction of control) [13] 0.71
inactive: percent of DMSO control GFP [1] 104% | GFP response vs DMSO [2] 104% | percent response of DMSO control [3] 100% | GFP response vs DMSO [4] 112% | GFP response, % of DMSO [5] 121% | vesicle binding response [6] 268% | superoxide response (% of plate) [8] 111% | aptamer binding inhibition [9] -10% | inhibition [10] 29.9% | response [11] 5.46% | binding (% of control) [12] 115% | inhibition [14] -3% | differentiation response [15] -11.9%
64.3%: double positive events [6]

O=C1OCCN1/N=C/c1ccc([N+](=O)[O-])o1
48.6%: double positive events [6]
inactive: percent of DMSO control GFP [1] 103% | GFP response vs DMSO [2] 103% | percent response of DMSO control [3] 109% | GFP response vs DMSO [4] 111% | GFP response, % of DMSO [5] 102% | vesicle binding response [6] 157% | inhibition [7] 3.49% | superoxide response (% of plate) [8] 124% | aptamer binding inhibition [9] -2% | inhibition [10] 3.09% | response [11] 8.6% | binding (% of control) [12] 104% | efflux inhibition (fraction of control) [13] 0.06 | inhibition [14] 4% | differentiation response [15] -16.4%

O=c1nc2cccc3c2=c(/c1=C(\O)c1ccccc1)c1ccccc1c3=O
inactive: percent of DMSO control GFP [1] 102% | GFP response vs DMSO [2] 102% | percent response of DMSO control [3] 105% | GFP response vs DMSO [4] 96.4% | GFP response, % of DMSO [5] 99.3% | vesicle binding response [6] 175% | inhibition [7] -23.6% | superoxide response (% of plate) [8] 99.9% | aptamer binding inhibition [9] 8% | inhibition [10] 17.9% | response [11] 1.67% | binding (% of control) [12] 91% | efflux inhibition (fraction of control) [13] -0.16 | inhibition [14] 9% | differentiation response [15] -6.66%
47.4%: double positive events [6]
